Measured values published in PubChem BioAssay.
Calls of active or inactive are those of the source.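 The calls were made as follows, unless noted: active = inhibition of the reporter signal at or above 50%; inactive = inhibition below 50%.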

Legend:
[1] = inhibitors of TNFa-induced NFkB p65 translocation, primary screen, imaging, HUVEC, MLSMR starter and 10KST1 sets (AID 438;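 active = inhibition above 20% together with a positive visual image hit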;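 also: compound added about 3h40 before a 20 min TNFalpha stimulation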;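 as to inhibition: signal is the nuclear over cytoplasmic p65 intensity ratio per well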); details: HUVEC TNFa-induced p65 nuclear translocation; cell count: measured here: nuclei count (cytotoxicity indicator), at 2.08 µM; inhibition: at 2 µM, stronger effect = higher value, 0% TNFa-plus-vehicle, 100% no-TNFa wells
[2] = inhibitors of mutant huntingtin aggregation, primary screen, imaging, exon1htt(103Q)mCFP cells, high-content imaging (AID 483;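 active = visual image review flags a hit and inhibition of aggregation exceeds 20%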;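 also: compound exposure lasted 3 days before fixation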;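 as to nuclei count: percent of the per-plate median nuclei count of sample wells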); details: exon1htt(103Q)mCFP cell line, aggregate imaging, at 2 µM; inhibition of aggregation: stronger effect = higher value; nuclei count: measured here: cell count, toxicity
[3] = inhibitors of E-selectin induction by TNFa, primary screen, imaging, HUVEC, immunofluorescence, MLSMR starter and 10KST1 sets (AID 487;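 active = visually confirmed hit in the image check and inhibition above 20%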;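 as to inhibition: signal is fraction of cell area covered by stained E-selectin grains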;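 as to nuclei count: 100% = median nuclei count of all wells on the same plate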); details: HUVEC TNFalpha-induced E-selectin immunofluorescence imaging, at 2 µM; inhibition: stronger effect = higher value; nuclei count: measured here: cell number, toxicity
[4] = target: Voltage-gated potassium channel subunit beta-2 (Rattus norvegicus) (UniProt P62483); assay: KvBeta enzyme negative modulators, primary screen, biochemical, NADPH fluorescence (AID 622;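 active = fluorescence slope higher than the sample average by over 3 SD, cut at about -0.22 in these data, passing the limit was not always enough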;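 also: slope of raw intensity against log time taken from 70 to 1610 s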); details: recombinant KvBeta, 4-cyanobenzaldehyde reduction, at 10 µM, stronger effect = higher value
Chain of Voltage-gated potassium channel subunit beta-2 (Rattus norvegicus) (P62483 whole entry, looked up): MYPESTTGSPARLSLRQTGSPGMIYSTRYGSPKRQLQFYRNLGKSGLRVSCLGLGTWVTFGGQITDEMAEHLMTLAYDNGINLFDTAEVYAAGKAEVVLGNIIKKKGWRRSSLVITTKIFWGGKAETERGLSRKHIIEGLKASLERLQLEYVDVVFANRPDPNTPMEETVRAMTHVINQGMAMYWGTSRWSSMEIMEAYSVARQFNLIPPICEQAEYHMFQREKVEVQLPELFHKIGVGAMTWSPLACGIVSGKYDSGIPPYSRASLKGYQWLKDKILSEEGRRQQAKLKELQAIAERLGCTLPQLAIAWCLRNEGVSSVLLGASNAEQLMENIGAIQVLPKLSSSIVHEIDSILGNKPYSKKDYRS

[5] = target: Voltage-gated potassium channel subunit beta-2 (Rattus norvegicus) (UniProt P62483); assay: KvBeta positive modulators, primary screen, biochemical, NADPH fluorescence (AID 623;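 active = NADPH fluorescence slope more negative than the mean of all samples by about 3 SD, 99.7% confidence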;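 also: fluorescence intensity change per second fitted from 20 to 320 s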); details: Recombinant KvBeta, NADPH fluorescence decrease slope, 10 min; at 10 µM; stronger effect = lower value
[6] = target: Alpha-2C adrenergic receptor (Homo sapiens) (UniProt P18825); assay: modulators of alpha2C/GIRK thallium flux, primary screen, cell-based, HEK293 alpha2C/GIRK1/2 (AID 624;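 active = fluorescence slope after compound addition differing from the mean of all screened samples at 99.7% confidence, in either direction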;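 also: slope of fluorescence ratio to pre-addition baseline per second over 15 to 24 s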); details: thallium flux BTC fluorescence, at 10 µM, actives lie on both sides
Chain of Alpha-2C adrenergic receptor (Homo sapiens) (P18825 whole entry, looked up): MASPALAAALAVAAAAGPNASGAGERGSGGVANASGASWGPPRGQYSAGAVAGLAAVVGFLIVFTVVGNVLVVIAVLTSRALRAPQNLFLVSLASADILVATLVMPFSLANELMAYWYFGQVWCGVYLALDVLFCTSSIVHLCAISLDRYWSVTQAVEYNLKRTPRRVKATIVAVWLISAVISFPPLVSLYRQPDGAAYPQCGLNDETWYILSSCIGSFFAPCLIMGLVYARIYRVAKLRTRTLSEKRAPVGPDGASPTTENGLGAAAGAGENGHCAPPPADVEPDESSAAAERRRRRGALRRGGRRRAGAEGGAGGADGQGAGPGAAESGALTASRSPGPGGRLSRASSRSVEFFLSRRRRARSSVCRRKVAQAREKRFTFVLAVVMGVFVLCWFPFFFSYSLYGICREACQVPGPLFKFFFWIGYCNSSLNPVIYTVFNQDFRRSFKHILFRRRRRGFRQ

[7] = inhibitors of Sendai virus-induced IRF3 signaling, primary screen, TLR/RLR signaling modifier project, cell-based, Sendai virus stimulus, luciferase, 10K MLSCN set (AID 602276;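 active = inhibition at or above 50% at 10 µM; inactive = inhibition below 50%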;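 also: firefly luciferase from ISG56 promoter only with Renilla not read in this screen; 0% = Sendai virus plus DMSO and 100% = medium plus DMSO without virus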); details: HEK293 RL24 IRF3 luciferase reporter, at 10 µM, stronger effect = higher value
[8] = inhibitors of poly I:C-induced TLR3 signaling, primary screen, cell-based, poly I:C stimulus, luciferase, 10K MLSCN set (AID 602277); details: HEK293-TLR3 RL24 IRF3 luciferase reporter, at 10 µM, stronger effect = higher value

Structure (SMILES) | cell count [1] | inhibition [1] | inhibition of aggregation [2] | nuclei count [2] | inhibition [3] | nuclei count [3] | fluorescence slope [4] | NADPH fluorescence slope [5] | slope [6] | inhibition [7] | inhibition [8]
O=S(=O)(Cc1ccccc1)N1CCN(Cc2ccccc2)CC1 | 386 | 4.8% (inactive) | 12.7% (inactive) | 103% | -74.1% (inactive) | 117% | -0.46 (inactive) | 4.9e-05 (inactive) | 0.00741 (inactive) | -12% (inactive) | -7.67% (inactive)
Cc1nc(NC2=NCN(CCN3CCOCC3)CN2)nc2c(C)cccc12 | 417 | 4.5% (inactive) | -1.2% (inactive) | 72.4% | -24.5% (inactive) | 108% | -0.419 (inactive) | -3.7e-05 (inactive) | 0.00391 (inactive) | 23.8% (inactive) | 41.1% (inactive)
Cc1cc(/C=N/n2cnnc2)c(C)n1-c1cccc(Cl)c1 | 567 | 4.7% (inactive) | 31% (inactive) | 32.1% | 40.1% (inactive) | 46% | -0.364 (inactive) | -3.8e-05 (inactive) | 0.00449 (inactive) | 13.2% (inactive) | 21.5% (inactive)
COc1ccc(Cc2nc(-c3ccc(Br)cc3)no2)cc1 | 366 | 6% (inactive) | -7% (inactive) | 105% | -17.5% (inactive) | 107% | -0.28 (inactive) | 2e-05 (inactive) | 0.00781 (inactive) | -28.1% (inactive) | -62.7% (inactive)
C#CC1(O)CC(C)N(C)C(C)C1 (stereo not drawn) | 266 | -0.3% (inactive) | 41.8% (active) | 71.2% | -76% (inactive) | 186% | -0.606 (inactive) | 3.5e-06 (inactive) | 0.00632 (inactive) | 11% (inactive) | 17.2% (inactive)
CNC(=O)NCCN1CCCC1=O | 505 | 4.5% (inactive) | -26.4% (inactive) | 111% | -83.1% (inactive) | 123% | -0.335 (inactive) | -3.4e-05 (inactive) | 0.00479 (inactive) | 9.55% (inactive) | 11.8% (inactive)
CC(=O)Nc1cc(NC(C)=O)cc(C(=O)OCC(=O)N2CC(C)OC(C)C2)c1 (stereo not drawn) | 492 | -3.9% (inactive) | 22.1% (inactive) | 104% | 6.9% (inactive) | 109% | -0.299 (inactive) | -4.8e-05 (inactive) | 0.00487 (inactive) | 6% (inactive) | 8.11% (inactive)
CCOc1ccc(N(CC(=O)NC2CCCC2)S(=O)(=O)c2c(C)[nH]c(=O)[nH]c2=O)cc1 | 552 | 14% (inactive) | 15.7% (inactive) | 107% | -159% (inactive) | 132% | -0.518 (inactive) | -5.9e-05 (inactive) | 0.00723 (inactive) | 4.96% (inactive) | 15.6% (inactive)
